The values that follow come from PubChem BioAssay.

A short description of assay [1]: reduced viability of SK-BR-3 breast cancer cells – cell-based, 24 h, human, pilot screen (AID 572).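 Note: compound exposure lasted between 18 and 24 h rather than exactly 24 h; 100% = carrier-treated control wells.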 The conditions noted are these: SK-BR-3 viability, CellTiter-Glo luminescence, at 10 µM, stronger effect = lower value. On the technique in general: ATP-based viability assays read luminescence as a measure of living cells.
Assay [2] can be described thus: HUVEC growth inhibition – cell-based, human, primary screen (AID 575;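 active = viability at or below 30% in both replicate assays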;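 note: 100% = median of untreated cell wells with 0.1% DMSO on each plate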). The conditions noted are these: HUVEC proliferation, CellTiter-Glo luminescence, 72 h; at 10 µM; stronger effect = lower value.
A short description of assay [3]: MRP1 drug-resistance reversers in H69AR cells – cell-based, doxorubicin co-treatment, pilot screen (AID 601;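 active = viability loss from added drug above about 55%, and viability with drug at most 40%, in both replicates, limit read from the data, passing the limit was not always enough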). The conditions noted are these: CellTiter-Glo, 72 h, at 10 µM; for differential viability (reversal): stronger effect = higher value.
Assay [4] is described as follows: yeast transport mutant growth inhibition pilot in 384-well plates, post-Golgi transport modulator project (AID 636; in the data active = inhibition above about 31%). Conditions: absorbance 615 nm, about 18 h, stronger effect = higher value.
A short description of assay [5]: growth suppression of yeast trafficking mutant, preliminary HTS, modulators of trafficking downstream of Golgi apparatus project, 1536-format plate, OD 615 nm (AID 637; in the data active = inhibition above about 30%). Conditions: yeast transport mutant growth, absorbance 615 nm, 18 h; stronger effect = higher value.
[6] abbreviates: H69AR cells + 2 uM doxorubicin, measured here: viability with 2 uM doxorubicin, stronger effect = lower value.
Setting [7] is: H69AR cells, compound alone cytotoxicity.

For orientation: viability means a read-out of living cells in per cent, often relative to untreated cells. For orientation: inhibition means the relative decrease from the control value, in per cent.

Calls of active or inactive are those of the source.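 Rule for the calls, unless noted: active = viability at or below 10% of carrier control in both of two separate runs; inconclusive = viability at or below 10% in only one of the two runs; inactive = the rest.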

For `COc1ccc2cc(C(c3nnnn3C(C)(C)C)N3CCc4ccccc4C3)c(=O)[nH]c2c1` (stereo not given), the viability in assay [1] was 81% (inactive); in assay [2], 48.3% (inactive); in assay [3] (setting [6]), 23.1%; in assay [3] (setting [7]), 49.1%. Besides, the differential viability (reversal) in assay [3] (H69AR cells + 2 uM doxorubicin) is 26% (inactive). Also, the values for the inhibition in assay [4] and in assay [5] were -5.33% (inactive) and -2.36% (inactive), respectively.
As for `COC1=CC(=O)CC(C)C12Oc1c(Cl)c(OC)cc(OC)c1C2=O` (stereo not given), the viability in assay [1] was 100% (inactive); in assay [2] it was 62.8% (inactive); in assay [3] (setting [6]), 50%; in assay [3] (setting [7]), 18.1%. Besides, in assay [3] (H69AR cells + 2 uM doxorubicin), the differential viability (reversal) was -31.8% (inactive). In addition, the inhibition is -2.99% (inactive) in assay [4] and -5.67% (inactive) in assay [5].
`CCOC(=O)N1CCC(=C2c3ccc(Cl)cc3CCc3cccnc32)CC1`: the viability was 116% (inactive) in assay [1] and 52.7% (inactive) in assay [2]. For the same molecule, the figures for the inhibition in assay [4] and in assay [5] were 1.95% (inactive) and 12.2% (inactive), respectively.
As for `CC1Cc2ccccc2N1CC(=O)NC(=O)NCc1ccco1` (stereo not given), the viability in assay [1] was 85% (inactive); in assay [2], 89.6% (inactive); in assay [3] (setting [6]), 70.1%; in assay [3] (setting [7]), 39.9%. The differential viability (reversal) in assay [3] (H69AR cells + 2 uM doxorubicin) is -30.2% (inactive). Also, the inhibition in assay [4] is -0.27% (inactive); in assay [5], 2.36% (inactive).
Take `COc1ccc(CCN(C)CCCC(C#N)(c2ccc(OC)c(OC)c2)C(C)C)cc1OC` (stereo not given): the viability in assay [1] is 73% (inactive); in assay [2], 66.8% (inactive). Also, the inhibition in assay [4] is -2.34% (inactive); in assay [5] it was -0.5% (inactive).
Regarding `Cc1cc(C(=O)CSc2nc3ccccc3n2CCC#N)c(C)n1Cc1cccs1`, the viability in assay [1] is 58% (inactive); in assay [2], 110% (inactive); in assay [3] (setting [6]), 32.9%; in assay [3] (setting [7]), 31.7%. Moreover, the differential viability (reversal) in assay [3] (H69AR cells + 2 uM doxorubicin) was -1.21% (inactive). Moreover, the inhibition in assay [4] was -5.41% (inactive); in assay [5], -3.09% (inactive).
In the case of `C=CCOc1ccc(CN(C)CC(=O)N(CC(C)C)c2c(N)n(CC(C)C)c(=O)[nH]c2=O)cc1`, the figures for the viability in assay [1] and in assay [2] were 99% (inactive) and 99.6% (inactive), respectively. Moreover, the inhibition in assay [4] is -6.16% (inactive); in assay [5] it was 2% (inactive).
For `COc1ccccc1C(=O)NCC(c1cccnc1)N(C)C` (stereo not given) the same measures were 108% (inactive), 96% (inactive), -7.12% (inactive) and -1.27% (inactive).
As to `COc1ccc(-c2ccc(-c3noc(-c4ccccc4OC)n3)c(OC)n2)cc1`, the viability in assay [1] is 62% (inactive); in assay [2] it was 63.9% (inactive); in assay [3] (setting [6]), 64.9%; in assay [3] (setting [7]) it was 62.9%. In addition, the differential viability (reversal) in assay [3] (H69AR cells + 2 uM doxorubicin) is -2.01% (inactive). The inhibition in assay [4] is -4.59% (inactive); in assay [5], 18.9% (inactive).
As for `OCCN1CCN(CCCN2c3ccccc3Sc3ccc(Cl)cc32)CC1`, the viability in assay [1] was 53% (inactive); in assay [2], 1.56% (active); in assay [3] (setting [6]), 5.27%; in assay [3] (setting [7]) it was 1.41%. Besides, the differential viability (reversal) in assay [3] (H69AR cells + 2 uM doxorubicin) was -3.86% (inactive). Further, the inhibition in assay [4] was -3.38% (inactive); in assay [5], 47.3% (active).
As to `CC(C)(C)OC(=O)N1CC=C2C(C#N)=C(N)C(C#N)(C#N)C(c3cccs3)C2C1` (stereo not given), the viability in assay [1] is 65% (inactive); in assay [2] it was 53.9% (inactive); in assay [3] (setting [6]), 57.8%; in assay [3] (setting [7]), 52.8%. Moreover, the differential viability (reversal) in assay [3] (H69AR cells + 2 uM doxorubicin) was -5.04% (inactive). The inhibition is -1.92% (inactive) in assay [4] and -0.16% (inactive) in assay [5].
Turning to `CCCOc1ccc2nc(NC(=O)OC)[nH]c2c1`, the viability in assay [1] was 95% (inactive); in assay [2], 37.3% (inactive); in assay [3] (setting [6]) it was 57.3%; in assay [3] (setting [7]) it was 26.9%. For the same molecule, in assay [3] (H69AR cells + 2 uM doxorubicin), the differential viability (reversal) is -30.4% (inactive). For the same molecule, the inhibition in assay [4] was -0.52% (inactive); in assay [5] it was -1.5% (inactive).
Take `CCOC(=O)N1CCC(NC(=O)c2ccc3c(c2)sc2nc(-c4cccc(OC)c4)cn23)CC1`: the viability is 80% (inactive) in assay [1], 52% (inactive) in assay [2], 41.5% in assay [3] (setting [6]) and 49.9% in assay [3] (setting [7]). Moreover, the differential viability (reversal) in assay [3] (H69AR cells + 2 uM doxorubicin) was 8.43% (inactive). For the same molecule, the inhibition was -1.95% (inactive) in assay [4] and -0.98% (inactive) in assay [5].
Take `CC(=O)O[C@@]12CO[C@@H]1C[C@H](O)[C@@]1(C)C(=O)[C@H](O)C3=C(C)[C@@H](OC(=O)[C@H](O)[C@@H](NC(=O)OC(C)(C)C)c4ccccc4)C[C@](O)([C@@H](OC(=O)c4ccccc4)[C@H]21)C3(C)C`: the viability in assay [1] was 130% (inactive); in assay [2] it was 40.7% (inactive); in assay [3] (setting [6]), 98.8%; in assay [3] (setting [7]), 19.2%. Also, the differential viability (reversal) in assay [3] (H69AR cells + 2 uM doxorubicin) was -79.6% (inactive). For the same molecule, the inhibition was -4.03% (inactive) in assay [4] and -2.33% (inactive) in assay [5].
As for `N#Cc1cc2c(nc1SCC(=O)Nc1sc3c(c1C#N)CCC3)CCCCC2`, the viability in assay [1] was 82% (inactive); in assay [2], 79.5% (inactive); in assay [3] (setting [6]), 57.4%; in assay [3] (setting [7]) it was 40.9%. In addition, the differential viability (reversal) in assay [3] (H69AR cells + 2 uM doxorubicin) is -16.5% (inactive). Also, the inhibition is -7.84% (inactive) in assay [4] and -8.91% (inactive) in assay [5].
With `CCCc1[nH]nc2c1C(c1cn[nH]c1-c1ccc(F)cc1)C(C#N)=C(N)O2` (stereo not given), the viability in assay [1] was 98.5% (inactive); in assay [2], 48.3% (inactive); in assay [3] (setting [6]) it was 53.7%; in assay [3] (setting [7]), 45.4%. Further, the differential viability (reversal) in assay [3] (H69AR cells + 2 uM doxorubicin) is -8.32% (inactive). For the same molecule, the values for the inhibition in assay [4] and in assay [5] were -2.21% (inactive) and 2.95% (inactive), respectively.
On to `CCOC(=O)C1CCN(CC(=O)Nc2c(C(=O)OC)[nH]c3ccc(Cl)cc23)CC1`, for which the viability in assay [1] was 103% (inactive); in assay [2] it was 65.5% (inactive); in assay [3] (setting [6]), 23.5%; in assay [3] (setting [7]), 58.4%. In assay [3] (H69AR cells + 2 uM doxorubicin), the differential viability (reversal) was 34.9% (inactive). For the same molecule, the inhibition in assay [4] is -4.4% (inactive); in assay [5] it was 3.09% (inactive).
Regarding `CC(C)(C)c1ccc(C(O)CCCN2CCC(C(O)(c3ccccc3)c3ccccc3)CC2)cc1` (stereo not given), the viability was 91% (inactive) in assay [1], 1.7% (active) in assay [2], 1.16% in assay [3] (setting [6]) and 1.54% in assay [3] (setting [7]). Moreover, in assay [3] (H69AR cells + 2 uM doxorubicin), the differential viability (reversal) is 0.38% (inactive). Also, the figures for the inhibition in assay [4] and in assay [5] were -1.95% (inactive) and -1% (inactive), respectively.
Consider `CCOC(=O)c1[nH]c(CSc2nnc(-c3ccc(OC)cc3)o2)c(C(=O)OCC)c1C`, for which the viability in assay [1] is 56% (inactive); in assay [2], 72.3% (inactive); in assay [3] (setting [6]), 37.4%; in assay [3] (setting [7]) it was 38%. For the same molecule, in assay [3] (H69AR cells + 2 uM doxorubicin), the differential viability (reversal) is 0.61% (inactive). For the same molecule, the inhibition is -3.24% (inactive) in assay [4] and -4.36% (inactive) in assay [5].
Regarding `Cc1[nH]nc2c1C1(C(=O)N(Cc3ccc(Cl)cc3)c3ccccc31)C(C#N)=C(N)O2` (stereo not given), the viability in assay [1] was 94% (inactive); in assay [2], 90% (inactive); in assay [3] (setting [6]), 92%; in assay [3] (setting [7]), 52.2%. Further, the differential viability (reversal) in assay [3] (H69AR cells + 2 uM doxorubicin) was -39.8% (inactive). Besides, the inhibition was -4.32% (inactive) in assay [4] and 0.18% (inactive) in assay [5].
As to `COc1cc(NC(=O)c2ccco2)c(OC)cc1NC(=O)CCC(=O)Nc1cc(C)cc(C)c1`, the viability is 106% (inactive) in assay [1], 42.5% (inactive) in assay [2], 69.4% in assay [3] (setting [6]) and 53.1% in assay [3] (setting [7]). Also, in assay [3] (H69AR cells + 2 uM doxorubicin), the differential viability (reversal) is -16.3% (inactive). Also, the inhibition in assay [4] was -6.58% (inactive); in assay [5], -0.95% (inactive).
